Measured values reported in PubChem BioAssay.
Calls of active or inactive are those of the source. The rule behind the calls is not given here.

What was measured:
[1] = liver-stage malaria parasite load reduction – cell-based, known kinase inhibitor set, luminescence, hepatoma host viability (AID 624392); conditions: Plasmodium liver stage in hepatoma cells, luciferase luminescence, concentration not given here; liver cell % of control: measured here: host liver cell viability; parasite % of control: stronger effect = lower value;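 note: infected cells incubated roughly two days before readout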
[2] = altered dexamethasone sensitivity, NF-kB reporter, cell-based, luciferase, IL-1B stimulus (AID 624486); conditions: IL-1B + dexamethasone, luminescence; percent of negative control (+Dex): actives lie on both sides, concentration not given here; z-score: measured here: IL-1B alone, no Dex;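 for percent of negative control (+Dex): 100% = mean signal of vehicle control wells on the plate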
[3] = biological target: Cellular tumor antigen p53 (Homo sapiens) (UniProt P04637); assay: GFP-p53 level modulators in HPV16+ cells – imaging, known kinase inhibitor set, EGFP/DsRed ratio (AID 1053116); conditions: GFP-p53 stability, stronger effect = higher value; EGFP object count: measured here: GFP-p53 positive objects count;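 note: cells exposed to compounds for 24 h at 37 °C before reading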
[4] = inducers of IRF3 signaling, differentiated THP-1 – cell-based, PMA-stimulated THP-1, luminescence (AID 1053176); conditions: PMA-differentiated THP-1, IRF3 reporter luminescence; stronger effect = higher value

Sequence of Cellular tumor antigen p53 (Homo sapiens) (P04637 whole entry, looked up): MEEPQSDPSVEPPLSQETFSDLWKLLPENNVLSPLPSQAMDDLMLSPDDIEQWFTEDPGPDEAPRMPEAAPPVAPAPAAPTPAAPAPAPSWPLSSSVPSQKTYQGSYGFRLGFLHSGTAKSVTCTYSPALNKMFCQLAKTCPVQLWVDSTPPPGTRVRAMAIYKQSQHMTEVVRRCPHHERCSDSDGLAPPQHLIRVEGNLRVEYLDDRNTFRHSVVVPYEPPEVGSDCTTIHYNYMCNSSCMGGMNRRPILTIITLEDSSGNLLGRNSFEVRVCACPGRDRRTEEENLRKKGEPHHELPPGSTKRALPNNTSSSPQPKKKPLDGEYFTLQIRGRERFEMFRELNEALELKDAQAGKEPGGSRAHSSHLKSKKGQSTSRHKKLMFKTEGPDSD

Compound | liver cell % of control [1] | parasite % of control [1] | percent of negative control (+Dex) [2] | z-score [2] | EGFP object count [3] | EGFP/DsRed ratio [3] | fraction signal [4]
Cn1c(=O)c(Oc2ccc(F)cc2F)cc2cnc(NC(CO)CO)nc21 | 113% | 64.2% (inactive) | 108% (inactive) | 0.05 | 2.5 | 0.0637 (inactive) | 0.0035 (inactive)
Cn1cc(C2=C(n3ccc4ccccc43)C(=O)NC2=O)c2ccccc21 | 130% | 37.7% (inactive) | 95.5% (inactive) | 0.125 | 4 | 0.178 (inactive) | -0.0025 (inactive)
Cc1cc(C)c2c(n1)sc1c(N)ncnc12 | 173% | 24.3% (inactive) | 68.5% (active) | -2.76 | 2.5 | 0.0145 (inactive) | 0.0035 (inactive)
Nc1c(C(=O)c2cccc(OCC(O)CO)c2)cnn1-c1ccc(F)cc1 (stereo not given) | 125% | 58.2% (inactive) | 110% (inactive) | 1.27 | 1.5 | 0.00398 (inactive) | -0.0115 (inactive)
O=c1[nH]c2nc(NC3CCOCC3)ncc2cc1Oc1ccc(F)cc1F | 94.5% | 56.1% (inactive) | 104% (inactive) | 0.61 | 2 | 0.08 (inactive) | -0.003 (inactive)
Cn1c(=O)c(-c2ccccc2Cl)cc2cnc(NC3CCOCC3)nc21 | 100% | 252% (inactive) | 93% (inactive) | -0.175 | 1 | 0.00654 (inactive) | -0.0055 (inactive)
Cn1cc(C2=C(c3cn(CCCCCN)c4ccccc34)C(=O)NC2=O)c2ccccc21 | 105% | 35.6% (inactive) | 99.5% (inactive) | 0.77 | 13.5 | 0.639 (inactive) | 0.0035 (inactive)
COc1cccc(C2=C(c3cn(C)c4cccc(OC)c34)C(=O)NC2=O)c1 | 91.4% | 121% (inactive) | 99% (inactive) | 0.35 | 9 | 0.102 (inactive) | 0.0015 (inactive)
CC(C)Nc1ncc2cc(Oc3ccc(F)cc3F)c(=O)n(C)c2n1 | 99.2% | 50.9% (inactive) | 95.5% (inactive) | -0.005 | 1 | 0.00675 (inactive) | -0.0005 (inactive)
COc1cc[nH]c1C=C1C(=O)Nc2ccc(F)c(C#CC(O)C(N)C(C)O)c21 (stereo not given) | 76.5% | 46.6% (inactive) | 135% (inactive) | 0.23 | 250 | 1.32 (inactive) | 0.0035 (inactive)
Fc1ccc(-c2c(-c3ccncc3)[nH]c3nccnc23)cc1 | 183% | 30.2% (inactive) | 110% (inactive) | -0.915 | 4 | 0.101 (inactive) | -0.02 (inactive)
O=C1NC(=NCCc2cccs2)SC1=Cc1ccc2ncccc2c1 | 118% | 40.6% (inactive) | 96% (inactive) | -0.36 | 4.5 | 0.079 (inactive) | -0.003 (inactive)
CN1CCN(CCc2cccc(C(=O)c3cnn(-c4ccc(F)cc4)c3N)c2)CC1 | 112% | 51.1% (inactive) | 96.5% (inactive) | 1.1 | 5 | 0.187 (inactive) | 0.0015 (inactive)
Cn1cc(C2=C(c3ccccc3C(F)(F)F)C(=O)NC2=O)c2ccccc21 | 149% | 31% (inactive) | 114% (inactive) | 0.1 | 32.5 | 0.646 (inactive) | 0.01 (inactive)
COc1cccc(C2=C(c3cn(C)c4ccc(Cl)cc34)C(=O)NC2=O)c1 | 197% | 11.6% (inactive) | 139% (inactive) | 0.245 | 13.5 | 0.277 (inactive) | -0.0075 (inactive)
Cn1cc(C2=C(c3cn(C)c4cc(C(=O)O)ccc34)C(=O)NC2=O)c2ccccc21 | 145% | 38.3% (inactive) | 99% (inactive) | 0.65 | 2.5 | 0.485 (inactive) | 0.0035 (inactive)
COc1cccc(F)c1C(=O)c1cnc(NC2CCN(S(C)(=O)=O)CC2)nc1N | 93.1% | 512% (inactive) | 116% (inactive) | 2.08 | 3.5 | 0.124 (inactive) | -0.018 (inactive)
CCn1c(=O)c(Oc2ccc(F)cc2F)cc2cnc(NC3CCOCC3)nc21 | 103% | 55.7% (inactive) | 85.5% (inactive) | -0.82 | 3.5 | 0.0988 (inactive) | -0.005 (inactive)
N#Cc1c(C(=O)c2ccccc2)cnn1-c1ccccc1 | 104% | 56.2% (inactive) | 106% (inactive) | 1.11 | 7 | 0.125 (inactive) | -0.007 (inactive)
Cn1cc(C2=C(c3cccc(Cl)c3)C(=O)NC2=O)c2ccccc21 | 109% | 69.6% (inactive) | 106% (inactive) | 0.59 | 5 | 0.137 (inactive) | 0.0035 (inactive)
